Among the test systems are NCI-H23 lung; NCI-H226 lung; NCI-H322M lung; HOP-62 NSCLC; NCI-H460 lung; HOP-92 NSCLC; NCI-H522 lung; A549/ATCC NSCLC; 786-0 renal; COLO 205 colon; DU-145 prostate; K-562 leukemia; MALME-3M melanoma; MDA-MB-231 breast; RXF 393 renal; SF-268 CNS; SF-295 CNS; SF-539 CNS; M14 melanoma.
Assay in all cases: NCI-60 one-dose screen, 48 h (100 = growth as untreated, 0 = no growth, -100 = all killed)
What all share (conditions): 10 µM unless noted

About 83,000 compounds went through this panel and 20% of them were active in at least one assay; those are over-represented in the sample as a whole.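 Percent growth is the endpoint: 0 to 100 indicates growth inhibition (40 means 60% inhibition), 0 means no net growth, and negative values indicate cell death.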 Unmarked numbers belong to inactive results. Active and inactive are the calls of the source. How the source made its calls: active means growth percent below 10; inactive means the rest.

As to `O=C(Nc1ccc(F)cc1)c1cc([N+](=O)[O-])ccc1O`, the growth is 50.1% in the test on NCI-H23 lung; 88.3% in the test with NCI-H226 lung; 64.3% in the test on NCI-H322M lung; 65.2% with HOP-62 NSCLC; 64.2% with NCI-H460 lung; 15.7% in the test on HOP-92 NSCLC. Further, the growth was 15.3% with NCI-H522 lung; 68.1% with A549/ATCC NSCLC; 80.2% in the test with 786-0 renal; 81.5% with COLO 205 colon; 78.3% in the test with DU-145 prostate; 45.3% with K-562 leukemia. The growth in the test on MALME-3M melanoma was 37.4%; with MDA-MB-231 breast, 65.9%; with RXF 393 renal it was 68.2%; in the test with SF-268 CNS, 72.9%; in the test on SF-295 CNS, 78.6%; with SF-539 CNS, 47.3%. Also, the growth in the test with M14 melanoma is 75.7%.
Take `COc1ccc(/C(=N\O)c2cc(OC)c(OC)c(OC)c2)c(OC)c1N`: the growth is 34.7% in the test with NCI-H23 lung; 78.2% in the test with NCI-H226 lung; 48.4% in the test on NCI-H322M lung; 39.7% in the test on HOP-62 NSCLC; 6.35% (active) with NCI-H460 lung; 78.7% in the test on HOP-92 NSCLC. The growth is -9.39% (active) in the test on NCI-H522 lung; 43.2% in the test with A549/ATCC NSCLC; 34.7% with 786-0 renal; -0.741% (active) in the test on COLO 205 colon; 15.3% with DU-145 prostate; 7.11% (active) in the test with K-562 leukemia. Besides, the growth in the test on MALME-3M melanoma was 48.9%; in the test on MDA-MB-231 breast it was 36.9%; in the test with RXF 393 renal it was 16.8%; with SF-268 CNS, 42.1%; with SF-295 CNS, -9.97% (active); in the test with SF-539 CNS, -35.2% (active). The growth with M14 melanoma was 7.17% (active).
Turning to `CCN1C(=O)N[C@H]2[C@@H]3NC(=O)c4ccc(Cl)n4[C@@H]3C[C@]21O`, the growth in the test with NCI-H23 lung was 6.06% (active); in the test with NCI-H226 lung, 5.43% (active); in the test with NCI-H322M lung, 11.7%; in the test on HOP-62 NSCLC, -4.56% (active); in the test on NCI-H460 lung, 2.06% (active); in the test on HOP-92 NSCLC, 3.95% (active). The growth was -26.9% (active) in the test on NCI-H522 lung; 9.08% (active) with A549/ATCC NSCLC; -4.85% (active) in the test with 786-0 renal; -29.5% (active) in the test with COLO 205 colon; 5.1% (active) in the test on DU-145 prostate; 3.13% (active) in the test on K-562 leukemia. Besides, the growth is -1.41% (active) in the test with MALME-3M melanoma; -3.51% (active) in the test on MDA-MB-231 breast; 10.2% in the test with RXF 393 renal; 5.4% (active) in the test on SF-268 CNS; 0.996% (active) with SF-295 CNS; -33.5% (active) with SF-539 CNS. The growth in the test on M14 melanoma was -21.3% (active).
As to `NC(=O)c1ccc2c(c1)OCO2`, the growth with NCI-H23 lung was 89.2%; in the test on NCI-H226 lung it was 98.5%; in the test on NCI-H322M lung, 107%; in the test with HOP-62 NSCLC it was 112%; in the test with NCI-H460 lung it was 109%; in the test with HOP-92 NSCLC, 90.2%. For the same compound, the growth in the test on NCI-H522 lung was 91.9%; in the test on A549/ATCC NSCLC, 105%; in the test on 786-0 renal, 105%; in the test on COLO 205 colon, 113%; with DU-145 prostate, 108%; in the test with K-562 leukemia it was 115%. In addition, the growth in the test on MALME-3M melanoma is 98.3%; in the test on MDA-MB-231 breast, 100%; in the test on RXF 393 renal, 94.5%; in the test with SF-268 CNS, 97.2%; in the test with SF-295 CNS it was 96.5%; in the test with SF-539 CNS, 104%. Also, the growth with M14 melanoma was 101%.
For the compound `COc1ncc(-c2ccc3ncnc(Nc4cccc(Cl)c4)c3c2)cc1N(S(C)(=O)=O)S(C)(=O)=O`, the growth was 71.5% in the test on NCI-H23 lung; 64.5% in the test on NCI-H226 lung; 17.4% in the test on NCI-H322M lung; 79.1% with HOP-62 NSCLC; 62.3% in the test with NCI-H460 lung; 7.62% (active) in the test on HOP-92 NSCLC. Besides, the growth is 52.2% in the test on NCI-H522 lung; 47.9% in the test on A549/ATCC NSCLC; 79.5% in the test on 786-0 renal; 77.1% with COLO 205 colon; 54.8% in the test with DU-145 prostate; 94.2% in the test on K-562 leukemia. For the same compound, the growth with MALME-3M melanoma is 44.8%; with MDA-MB-231 breast, 67.3%; in the test on RXF 393 renal, 68.8%; in the test with SF-268 CNS, 73.2%; with SF-295 CNS, 76%; in the test with SF-539 CNS, 76.2%. The growth in the test with M14 melanoma is 73.7%.
With `N#Cc1c(NC(=O)c2ccc([N+](=O)[O-])o2)[n+]([O-])c2cc(F)c(F)cc2[n+]1[O-]`, the growth in the test with NCI-H23 lung is 99%; with NCI-H226 lung it was 108%; with NCI-H322M lung it was 119%; in the test on HOP-62 NSCLC it was 123%; in the test on NCI-H460 lung, 110%; with HOP-92 NSCLC it was 96.6%. Further, the growth was 101% in the test on NCI-H522 lung; 116% in the test on A549/ATCC NSCLC; 110% with 786-0 renal; 132% in the test with COLO 205 colon; 126% with DU-145 prostate; 92.2% with K-562 leukemia. Further, the growth in the test with MALME-3M melanoma is 125%; with MDA-MB-231 breast it was 114%; in the test with RXF 393 renal, 1.39% (active); in the test on SF-268 CNS, 120%; in the test with SF-295 CNS, 97%; with SF-539 CNS it was 137%. Also, the growth in the test with M14 melanoma is 112%.
Regarding `Cc1cc(C(=O)O)c(N)c(C)n1`, the growth is 100% with NCI-H23 lung; 118% with NCI-H226 lung; 106% in the test on NCI-H322M lung; 106% in the test with HOP-62 NSCLC; 108% in the test with NCI-H460 lung; 93.2% in the test on HOP-92 NSCLC. Also, the growth is 107% with NCI-H522 lung; 108% with A549/ATCC NSCLC; 104% with 786-0 renal; 119% in the test on COLO 205 colon; 110% with DU-145 prostate; 104% in the test with K-562 leukemia. In addition, the growth in the test on MALME-3M melanoma is 109%; in the test on MDA-MB-231 breast it was 106%; in the test on RXF 393 renal it was 121%; in the test on SF-268 CNS, 104%; in the test on SF-295 CNS it was 111%; with SF-539 CNS it was 102%. Besides, the growth in the test on M14 melanoma was 102%.

Source of the values: PubChem BioAssay (NCI).
